According to PubChem BioAssay (NCATS):
Records with an inconclusive call do not appear. Active and inactive are the calls of the source. The call rests on the fitted dose curve; tested in HEK293 reporter line.

assay: qHTS for Inhibitors of the Functional Ribonucleoprotein Complex (vRNP) of Lassa (LASV) Arenavirus: LASV Primary Screen - GLuc reporter signal (AID 1347082); settings: LASV minigenome vRNP, Gaussia luciferase reporter; series mostly up to 57.5 µM; activity change, negative = inhibition: at the top concentration; further: nearly all actives have a fitted effect of over 60% in size
On the % scale 0 is the no-effect control and ±100 the full control effect; potency means the concentration at half of the fitted maximal effect.

| SMILES | activity change, negative = inhibition | Potency |
| --- | --- | --- |
| CCC(=O)OCCC(C)CCC=C(C)C (stereo not given) | -3.92% [at 115 µM] (inactive) |  |
| Nc1nc(=O)n([C@H]2CSC(CO)O2)cc1F (stereo not given in full) | 1.12% (inactive) |  |
| COc1c2c(nc3occc13)C(CC=C(C)C)(OC)C(OC(C)=O)CC2 (stereo not given) | 6.48% (inactive) |  |
| CCn1c(-c2nonc2N)nc2cncc(CNC3CCNCC3)c21 |  | 24.3 µM (active) |
| CC1(C)CC(=O)CC(C)(C)N1 | -18.1% [at 115 µM] (inactive) |  |
| C[C@H]([C@@H](N)C(=O)N[C@@H](C(=O)O)[C@@H]1O[C@H](n2ccc(=O)[nH]c2=O)[C@@H](O)[C@H]1O)[C@@H](O)c1ccc(O)cn1 | 6.4% (inactive) |  |
| O=c1[nH]cnc2c1ncn2C1OCC(O)C(O)C1O (stereo not given) | -2.34% (inactive) |  |
| C[C@H]1CC[C@@H]2[C@@H](C)[C@H]3C(C[C@H]4C5CC[C@H]6C[C@@H](O)CC[C@]6(C)C5CC[C@]34C)N2C1 (stereo not given in full) | 2.81% (inactive) |  |
| COC(=O)[C@@]1(C)CC[C@]2(C)CC[C@@]3(C)C(=CC(=O)C4[C@@]5(C)CC[C@H](O)C(C)(C)[C@@H]5CC[C@]43C)[C@H]2C1 (stereo not given in full) | 0.364% (inactive) |  |
| C=CC(=O)Nc1cccc(Nc2nc(NC3CCC(N(C)C)CC3)nc3c2ncn3C(C)C)c1 (stereo not given) |  | 2.17 µM (active) |
| COc1ccc(C2CC(=O)c3c(O)cc(O)cc3O2)c(CC=C(C)C)c1OC (stereo not given) | 9.34% (inactive) |  |
| CC(C)CC[C@@H](O)[C@](C)(O)C1CC[C@@]2(O)C3=CC(=O)[C@@H]4C[C@@H](O)[C@@H](O)C[C@]4(C)C3CC[C@]12C (stereo not given in full) | 5.67% (inactive) |  |
| O=c1ccc2ccc(O[C@@H]3O[C@H](CO[C@@H]4OC[C@](O)(CO)[C@H]4O)[C@@H](O)[C@H](O)[C@H]3O)cc2o1 | -1.34% (inactive) |  |
| CC1(C)C[C@H]2C3=CCC4[C@@]5(C)CC[C@H](O)[C@](C)(CO)C5CC[C@@]4(C)[C@]3(C)C[C@@H](O)[C@@]2(CO)[C@@H](O)[C@@H]1O (stereo not given in full) | 0.499% (inactive) |  |
| O=CN(O)CCCP(=O)(O)O | -0.332% (inactive) |  |
| CC1CC2CCCC(O)=C2C(=O)O1 (stereo not given) | 18% (inactive) |  |
| C/C=C(\C)C(=O)O[C@H]1CC(C)=C2C(=O)C=C(C)C2[C@@H]2OC(=O)[C@@](C)(OC(=O)C=C(C)C)C21 (stereo not given in full) | -0.176% (inactive) |  |
| ON=Cc1ccnc2ccccc12 | 10.1% (inactive) |  |
| CSC(=S)NCc1c[nH]c2ccccc12 | 3.83% (inactive) |  |
| O=C(Oc1ccccc1)c1ccccc1C(=O)Oc1ccccc1 | 11.7% (inactive) |  |
| c1ccc2cnccc2c1 | -1.26% [at 115 µM] (inactive) |  |
| COc1ccc2c(=O)c(-c3ccc(OC)c(OC)c3)coc2c1 | 4.09% (inactive) |  |
| CC1(C)OC(=O)C=C[C@]2(C)[C@H]3CC[C@@]4(C)[C@H](c5ccoc5)OC(=O)[C@H]5O[C@]54[C@]3(C)C(=O)C[C@@H]12 | 1.73% (inactive) |  |
| COc1cc2c(c3oc(-c4ccccc4)cc(=O)c13)C=CC(C)(C)O2 | -12.8% (inactive) |  |
| COc1cc(O)c2c(=O)c3c(O[C@H]4O[C@@H](CO)[C@H](O)[C@@H](O)[C@@H]4O)ccc(O)c3oc2c1 | 7.75% (inactive) |  |

assay: qHTS for Inhibitors of the Functional Ribonucleoprotein Complex (vRNP) of Lassa (LASV) Arenavirus: Viability assay - alamar blue signal for LASV Primary Screen (AID 1347083); settings: cell viability, alamar blue fluorescence (LASV minigenome counter-screen); series mostly up to 57.5 µM; activity change, negative = reduced viability: at the top concentration; further: nearly all actives have a fitted effect of over 80% in size

| SMILES | activity change, negative = reduced viability | Potency |
| --- | --- | --- |
| O=C(O)CCC/C=C\C/C=C\C=C\[C@@H](O)C/C=C\CCCCCO | 9.56% [at 0.757 µM] (inactive) |  |
| COc1c2c(cc(O)c1C(C)=O)OC(C)(C)C=C2 | 16.6% (inactive) |  |
| C[C@]12C=CC(=O)C=C1CC[C@@H]1[C@@H]2[C@@H](O)C[C@@]2(C)[C@@H]1CC[C@]2(O)C(=O)CO | 1.21% (inactive) |  |
| O=c1ccn([C@H]2C[C@H](O)[C@@H](CO)O2)c(=O)[nH]1 | 0.847% (inactive) |  |
| C/C=C1\CN2[C@H]3C[C@@]45c6ccccc6N(C)[C@H]4[C@@H]2CC1C3[C@H]5O (stereo not given in full) | -3.14% (inactive) |  |
| CC[C@H](C)C(=O)N[C@H]1CCCN1C(=O)/C=C/c1ccccc1 | -1.08% (inactive) |  |
| CC(C)C1C(=O)O[C@@H]2CCN3CC=C(COC(=O)[C@](C)(O)[C@]1(C)O)[C@H]23 (stereo not given in full) | 3.65% (inactive) |  |
| COc1ccc([C@H]2c3cc(OC)c(OC)cc3C[C@@H](C)[C@@H]2C)cc1OC | 15.6% (inactive) |  |
| CC(=O)O[C@H]1C[C@@H]2CC[C@H]3[C@H]4C[C@H]([N+]5(C)CCCCC5)[C@@H](OC(C)=O)[C@@]4(C)CC[C@@H]3[C@@]2(C)C[C@H]1N1CCCCC1 | 6.46% (inactive) |  |
| OC[C@H]1O[C@@H](Oc2ccc(O)cc2)[C@H](O)[C@@H](O)[C@H]1O | -22.2% (inactive) |  |
| C=Cc1cc(OC)c2c(c1)c(=O)oc1c2cc(OC)c2c(O)ccc(C3OC(C)C(O)C(C)(O)C3O)c21 (stereo not given) | -0.686% (inactive) |  |
| CCc1ccc(O)c(OC)c1 | 12.6% [at 115 µM] (inactive) |  |
| COc1cc2c(=O)c(-c3ccc(O)cc3)coc2cc1OC1OC(CO)C(O)C(O)C1O (stereo not given) | -1.93% (inactive) |  |
| CCC/C=C/C/C=C/C=C/C=N/NN=O | -2.93% (inactive) |  |
| CC(C)=CCC[C@](C)(O)C1CC[C@]2(C)C1[C@H](O)CC1[C@@]3(C)CC[C@H](O[C@@H]4O[C@H](CO)[C@@H](O)[C@H](O)[C@H]4O[C@@H]4O[C@H](CO)[C@@H](O)[C@H](O)[C@H]4O)C(C)(C)C3CC[C@]12C (stereo not given in full) | 4.04% (inactive) |  |
| CCC(=O)OCCC(C)CCC=C(C)C (stereo not given) | -2.09% [at 115 µM] (inactive) |  |
| Nc1nc(=O)n([C@H]2CSC(CO)O2)cc1F (stereo not given in full) | -22.1% (inactive) |  |
| COc1c2c(nc3occc13)C(CC=C(C)C)(OC)C(OC(C)=O)CC2 (stereo not given) | 1.02% (inactive) |  |
| CCn1c(-c2nonc2N)nc2cncc(CNC3CCNCC3)c21 |  | 17.2 µM (active) |
| CC1(C)CC(=O)CC(C)(C)N1 | 10.9% [at 115 µM] (inactive) |  |

| SMILES | activity change, negative = reduced viability | Potency |
| --- | --- | --- |
| C[C@H]([C@@H](N)C(=O)N[C@@H](C(=O)O)[C@@H]1O[C@H](n2ccc(=O)[nH]c2=O)[C@@H](O)[C@H]1O)[C@@H](O)c1ccc(O)cn1 | 0.844% (inactive) |  |
| O=c1[nH]cnc2c1ncn2C1OCC(O)C(O)C1O (stereo not given) | 2.26% (inactive) |  |
| C[C@H]1CC[C@@H]2[C@@H](C)[C@H]3C(C[C@H]4C5CC[C@H]6C[C@@H](O)CC[C@]6(C)C5CC[C@]34C)N2C1 (stereo not given in full) | 14% (inactive) |  |
| COC(=O)[C@@]1(C)CC[C@]2(C)CC[C@@]3(C)C(=CC(=O)C4[C@@]5(C)CC[C@H](O)C(C)(C)[C@@H]5CC[C@]43C)[C@H]2C1 (stereo not given in full) | -0.107% (inactive) |  |
| C=CC(=O)Nc1cccc(Nc2nc(NC3CCC(N(C)C)CC3)nc3c2ncn3C(C)C)c1 (stereo not given) |  | 0.968 µM (active) |
| COc1ccc(C2CC(=O)c3c(O)cc(O)cc3O2)c(CC=C(C)C)c1OC (stereo not given) | 7.22% (inactive) |  |
| CC(C)CC[C@@H](O)[C@](C)(O)C1CC[C@@]2(O)C3=CC(=O)[C@@H]4C[C@@H](O)[C@@H](O)C[C@]4(C)C3CC[C@]12C (stereo not given in full) | 8.11% (inactive) |  |
| O=c1ccc2ccc(O[C@@H]3O[C@H](CO[C@@H]4OC[C@](O)(CO)[C@H]4O)[C@@H](O)[C@H](O)[C@H]3O)cc2o1 | 10.3% (inactive) |  |
| CC1(C)C[C@H]2C3=CCC4[C@@]5(C)CC[C@H](O)[C@](C)(CO)C5CC[C@@]4(C)[C@]3(C)C[C@@H](O)[C@@]2(CO)[C@@H](O)[C@@H]1O (stereo not given in full) | 7.7% (inactive) |  |
| O=CN(O)CCCP(=O)(O)O | 2.23% (inactive) |  |
| CC1CC2CCCC(O)=C2C(=O)O1 (stereo not given) | 4.66% (inactive) |  |
| C/C=C(\C)C(=O)O[C@H]1CC(C)=C2C(=O)C=C(C)C2[C@@H]2OC(=O)[C@@](C)(OC(=O)C=C(C)C)C21 (stereo not given in full) | -0.34% (inactive) |  |
| ON=Cc1ccnc2ccccc12 | 1.99% (inactive) |  |
| CSC(=S)NCc1c[nH]c2ccccc12 | 16.3% (inactive) |  |
| O=C(Oc1ccccc1)c1ccccc1C(=O)Oc1ccccc1 | -0.879% (inactive) |  |
| c1ccc2cnccc2c1 | 9.53% [at 115 µM] (inactive) |  |
| COc1ccc2c(=O)c(-c3ccc(OC)c(OC)c3)coc2c1 | -1.73% (inactive) |  |
| CC1(C)OC(=O)C=C[C@]2(C)[C@H]3CC[C@@]4(C)[C@H](c5ccoc5)OC(=O)[C@H]5O[C@]54[C@]3(C)C(=O)C[C@@H]12 | 33.8% (inactive) |  |
| COc1cc2c(c3oc(-c4ccccc4)cc(=O)c13)C=CC(C)(C)O2 | -16.8% (inactive) |  |
| COc1cc(O)c2c(=O)c3c(O[C@H]4O[C@@H](CO)[C@H](O)[C@@H](O)[C@@H]4O)ccc(O)c3oc2c1 | -2.48% (inactive) |  |
